In the supplement of paper PMC4894684:
Structures can show the parent of a compound that is named as a salt. ± gives the standard deviation of the averaged measurements.

test system: Toxoplasma gondii RH (in HFF); assay: parasite growth relative to the screen mean (all compounds = 100%); higher = less inhibition of parasite growth; details: 5 µM; 72 h; oxygen 21 %
Procedure, shortened: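 Growth values are relative to the mean of the whole screen and averaged over duplicate screens, with all compounds together set to 100%. Parasites (RH β-Gal–GFP Toxoplasma, MOI 1:5) were added within 2 h of pinning compounds at 5 µM final onto confluent human foreskin fibroblasts and grown 72 h at 21% O2. Parasite number came from CPRG β-Gal readings against in-plate standard curves.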

`CCC(C)N(C)C(=O)c1cc2ccccc2c(-c2ccccc2Cl)n1` (centres undefined) and `CC(C)NCC(O)COc1cccc2ccccc12` (centres undefined) [Propranolol hydrochloride] are within error of each other in parasite growth: 85.5 ± 33% for the first, 99.4 ± 14% for the second.

Going from `COCCOC(=O)C1=C(C)NC(C)=C(C(=O)OC/C=C/c2ccccc2)C1c1cccc([N+](=O)[O-])c1` (centres undefined) [Cilnidipine] to `COc1ccc(/C=C/C(=O)Nc2ccccc2C(=O)O)cc1OC` [Tranilast], the parasite growth rises from 27.9 ± 21% to 111 ± 30%.

`CCn1c(=O)[nH]c2cc(Cl)c(Cl)cc21` and `CCCn1c(=O)c2[nH]c(C3CCCC3)nc2n(CCC)c1=O` are within error of each other in parasite growth: 89.8 ± 61% for the first, 103 ± 7% for the second.

First: CN1Cc2c(C(=O)OC(C)(C)C)ncn2-c2ccsc2C1=O
Second: CC(C)(Oc1ccc(Cl)cc1)C(=O)O [Clofibric acid]
The parasite growth of the first is lower: 55.6 ± 4.8% for the first, 127 ± 43% for the second.

`CNC(=O)[C@H]1O[C@@H](n2cnc3c(NCc4cccc(I)c4)ncnc32)[C@H](O)[C@@H]1O` and `CNC(=O)[C@H]1O[C@@H](n2cnc3c(NCc4cccc(I)c4)nc(Cl)nc32)[C@H](O)[C@@H]1O` are within error of each other in parasite growth: 117 ± 14% for the first, 120 ± 28% for the second.

Compared with `CCOc1cc(CC(=O)N[C@@H](CC(C)C)c2ccccc2N2CCCCC2)ccc1C(=O)O` [Repaglinide], `c1cc(CN2CCCCC2)cc(OCCCNc2nc3ccccc3s2)c1` [Zolantidine dimaleate] is lower in parasite growth: 150 ± 13% for the first, 112 ± 4.6% for the second.

`CC(CCCCC(=O)Nc1ccc(C(F)(F)F)cc1)NCCc1cnc[nH]1` (centres undefined) [HTMT dimaleate] and `COc1cc(OC)c(C(=O)CCCCN2CCC3(CC2)NC(=O)NC3=O)cc1NS(=O)(=O)c1ccc(C(F)(F)F)cc1` are within error of each other in parasite growth: 95.1 ± 7.2% for the first, 109 ± 11% for the second.

Going from `O=C(O)CC/C=C\C[C@H]1CO[C@@H](c2ccccc2Cl)O[C@H]1c1ccccc1O` to `CC(C)(C(=O)O)c1ccc(C(O)CCCN2CCC(C(O)(c3ccccc3)c3ccccc3)CC2)cc1` (centres undefined) [Fexofenadine hydrochloride], the parasite growth rises from 79.02 ± 0.65% to 122 ± 26%.

First: C[N+](C)(C)CCCCCNCC12CC3CC(CC(C3)C1)C2
Second: CC(C)NCC(O)COc1ccc(CCOCC2CC2)cc1 (centres undefined) [Betaxolol hydrochloride]
The parasite growth of the first is higher: 120 ± 3.1% for the first, 89.4 ± 13% for the second.

`C/N=C(/NC#N)NCCSCc1csc(NC(=N)N)n1` [Tiotidine] and `C[C@](N)(Cc1ccc(O)c(O)c1)C(=O)O` [L-(-)- α-Methyldopa] are within error of each other in parasite growth: 122 ± 30% for the first, 146 ± 39% for the second.

`CC(=Cc1ccc(C(=O)O)cc1)c1ccc2c(c1)C(C)(C)CCC2(C)C` and `COC(=O)/C=C/c1cc(O)ccc1O` [Methyl 2,5-dihydroxycinnamate] are within error of each other in parasite growth: 120 ± 27% for the first, 126 ± 30% for the second.

`COc1ccc(-c2nc(-c3ccc(-c4cccc(Cl)c4)o3)[nH]c2-c2ccc(OC)cc2)cc1` [Neurodazine] and `NC(C(=O)O)c1ccc(C(=O)O)c(C(=O)O)c1` (racemic) are within error of each other in parasite growth: 120 ± 28% for the first, 101 ± 31% for the second.
